# Screening results as filed in PubChem.
# USP28 inh: inhibitors of human USP28 deubiquitinase. Q96RU2. 3% of 47,000 active. purified USP28, Ub-rhodamine cleavage fluorescence, 30 min. inhibition, % at 25 µM
# Target sequence (Q96RU2 whole entry, looked up): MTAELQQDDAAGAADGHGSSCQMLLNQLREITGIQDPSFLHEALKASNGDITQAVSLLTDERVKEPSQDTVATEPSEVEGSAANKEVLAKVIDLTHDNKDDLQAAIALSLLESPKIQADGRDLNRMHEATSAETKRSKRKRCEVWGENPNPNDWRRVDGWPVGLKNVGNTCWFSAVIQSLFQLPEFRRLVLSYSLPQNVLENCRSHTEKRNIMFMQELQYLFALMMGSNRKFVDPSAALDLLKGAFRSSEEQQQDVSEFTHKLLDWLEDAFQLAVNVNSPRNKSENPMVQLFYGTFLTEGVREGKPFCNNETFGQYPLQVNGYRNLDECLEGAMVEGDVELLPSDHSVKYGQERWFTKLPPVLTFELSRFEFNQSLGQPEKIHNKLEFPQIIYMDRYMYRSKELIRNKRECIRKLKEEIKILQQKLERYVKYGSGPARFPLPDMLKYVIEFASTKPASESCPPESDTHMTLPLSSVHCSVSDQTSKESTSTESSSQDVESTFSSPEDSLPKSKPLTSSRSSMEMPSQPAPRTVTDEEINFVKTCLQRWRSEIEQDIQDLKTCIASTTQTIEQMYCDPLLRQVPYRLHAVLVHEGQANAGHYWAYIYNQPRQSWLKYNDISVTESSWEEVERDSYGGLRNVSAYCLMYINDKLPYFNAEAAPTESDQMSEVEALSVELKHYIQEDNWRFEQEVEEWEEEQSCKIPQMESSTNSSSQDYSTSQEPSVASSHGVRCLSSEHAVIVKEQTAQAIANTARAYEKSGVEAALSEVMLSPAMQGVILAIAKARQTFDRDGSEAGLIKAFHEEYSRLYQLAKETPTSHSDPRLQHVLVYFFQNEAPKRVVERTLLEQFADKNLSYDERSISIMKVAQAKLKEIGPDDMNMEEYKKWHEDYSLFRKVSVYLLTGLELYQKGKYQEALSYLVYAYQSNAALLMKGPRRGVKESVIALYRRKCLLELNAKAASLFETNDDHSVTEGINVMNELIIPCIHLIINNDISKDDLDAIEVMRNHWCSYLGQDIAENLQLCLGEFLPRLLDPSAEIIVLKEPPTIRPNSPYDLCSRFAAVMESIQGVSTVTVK
# USP8 block: human USP8 deubiquitinase inhibition; P40818; purified USP8, Ub-rhodamine cleavage fluorescence, 30 min; inhibition, % at 20 µM; 4.2% of 47,000 active
# USP17 block: inhibitors of human USP17 deubiquitinase; inhibition, % at 50 µM; 6.5% of 47,000 active; AID 1645855; A8MUK1; purified USP17, Ub-rhodamine cleavage fluorescence, 3 h
# USP30 inh: inhibitors of human USP30 deubiquitinase; Q70CQ3; purified USP30, Ub-rhodamine cleavage fluorescence; inhibition, % at 25 µM; 5.3% of 47,000 active
# The depositor's hits bear a star; i = inactive; x = not tested or not shown. Shown are actives, neighbours in structure and some others; about 14% of the full set was active somewhere. Rule as the data show it: active = inhibition above about 30%; inactive = the rest.
SMILES,USP28 inh,USP8 block,USP17 block,USP30 inh
Nc1ncnc2nc(CO)[nH]c12,-16,-16,-38,-63
COc1cc(C(=O)NC(Cc2ccccc2)c2nc3ccccc3[nH]2)cc(OC)c1OC (stereo not given),11,10,3,66*
O=C(CC1CC1)N1CC[C@@H]2NS(=O)(=O)c3ccccc3O[C@H]2CC1,-1,-21,-5,-15
COC(=O)c1ccc(Nc2cc(C)nc3cc(C(F)(F)F)ccc23)cc1,25,35*,64*,66*
Cc1ccc(NC(=O)CN2C(=O)c3ccccc3C2c2c[nH]c3ccccc23)cc1 (stereo not given),-3,-7,-1,-18
Cn1c(CN2CCOCC2)nnc1SCC(=O)Nc1ccc(Cl)cc1,-4,-1,-1,-10
Cc1ccc(S(=O)(=O)N2CCN(c3c(C)n(C)c(=O)n(C)c3=O)CC2)cc1C,8,16,23,37*
O=C(Cc1ccc(-n2c(=O)c3ccccc3n(Cc3cccc(F)c3)c2=O)cc1)NC1CCCC1,4,21,-1,-25
Cc1ccc(NC(=O)Nc2ccc(C)n(CC(=O)Nc3cccc(C)c3)c2=O)cc1,19,94*,0,27
CCOC(=O)N1CCN(C(=O)CNC(=O)c2cc3c(OC)cccc3[nH]2)CC1,18,12,13,15
O=C(NCc1ccncc1)C1CCN(c2cncnc2N2CCCCC2)CC1,52*,-15,-12,-42
CN1CC(=O)N(C2CCCNC2)Cc2c(NC3Cc4ccccc4C3)ncnc21 (stereo not given),29,68*,29,19
CC(C)C(=O)N1CCc2cc(-c3csc(NC(=O)CN4CCCCC4)n3)ccc21,-14,-61,-13,-57
Cc1cccc(Nc2nc(N3CCCCC3)nc(N3CCCCC3)n2)c1,7,18,0,30*
O=c1c2ccccc2nc(N2CCN(Cc3ccccc3)CC2)n1-c1ccccc1,-13,-9,-19,3
Cc1ccc(NS(=O)(=O)c2cc(-c3[nH]ncc3C(=O)N3CCCC3)oc2C)c(Cl)c1,6,-16,-13,-69
COc1ccccc1CNC(=O)CCCCn1c(=O)c2ccccc2n(Cc2ccccc2C#N)c1=O,21,0,65*,27
Cc1cccc(N2CCN(C(=O)c3noc4c3CCc3sccc3-4)CC2)c1C,0,1,-8,4
Cc1ccc(-n2nnc(-c3noc(-c4ccccn4)n3)c2C)cc1,-6,-8,-5,-9
Cc1cc(Nc2ccccn2)nc(C2CCCN(C(=O)c3cccnc3)C2)n1 (stereo not given),-2,8,3,4
CC1CCN(C(=O)Nc2cccc(C#N)c2)Cc2nc3ccccc3n21 (stereo not given),7,9,2,5
CC(C)c1ccc(NC(=O)C2CCN(S(=O)(=O)c3cccc4cnccc34)CC2)cc1,45*,-12,-8,5
Oc1ccc(-c2nnc(Nc3ccc(Cl)c(Cl)c3)c3ccccc23)cc1,20,53*,49*,-29
COc1ccccc1-c1nc(-c2cn(-c3ccc(C)cc3)nn2)no1,1,4,62*,11
COCCn1cc(NC(=O)N2CCN(c3ccccc3F)CC2)c2ccccc21,11,54*,13,0
SMILES,USP28 inh,USP8 block,USP17 block,USP30 inh
Fc1ccc(-c2nc(C3CC3)ncc2-c2nnnn2-c2ccccc2)c(F)c1,13,3,12,19
O=C(Cn1cc(C(=O)C(F)(F)F)c2cc(Br)ccc21)N1CCc2ccccc21,-8,2,40*,-3
Cc1nc(N2CCOCC2)cc(N2CCN(C(=O)C3CCCCC3)CC2)n1,-7,-7,-4,6
Cc1nc(-c2cccc(NC(=O)c3cccc(F)c3)c2)cs1,12,-4,-8,-13
Cc1ccc(OCC(=O)Nc2onc3c2CCCC3)cc1C,30*,5,6,21
COCCCN1Cc2cc3cc(OC)ccc3nc2OCC1=O,8,6,15,5
O=C(Nc1cnn(-c2ncncc2N2CCCCC2)c1)c1cccc(F)c1,-5,-32,-3,-1
Cc1ccc(N2CCCS2(=O)=O)cc1NC(=O)COc1ccccc1F,11,-123,13,34*
CC(=O)Nc1ccc(NC(=O)CC2N=C(N3CCN(c4ccccc4)CC3)NC2=O)cc1 (stereo not given),-49,-6,-16,-15
CCCCS(=O)(=O)N1C[C@H]2C[C@H](C(=O)N3CCN(C)CC3)[C@@H](C1)O2,-1,-10,-4,-2
Cc1cc(-c2cnc(NC3CCCC3)nc2[C@H]2CCCO2)on1,x,-1,-7,x
CCOc1ccc(C(=O)Oc2ccc(-n3cnnn3)cc2)cc1,-3,33*,5,11
O=C(NCc1ccc(F)cc1)C1CCn2c(nc3ccccc32)C1 (stereo not given),6,-4,7,2
CCOc1ccccc1NC(=O)Nc1cccn2nc(C)nc12,1,-1,-21,-13
CSc1ccccc1C(=O)Nc1nc(-c2ccncc2)cs1,4,-1,55*,34*
CC(C)N1CCn2c(nc3cc(NC(=O)c4cccnc4)ccc32)C1,19,32*,34*,-67
O=C(NCc1ccccc1Cl)c1ccc2cn[nH]c2c1,55*,7,-2,0
O=C(c1ccc(F)cc1)N1C[C@H](OCc2cccnc2)[C@H]2COC[C@H]21,8,-35,-3,2
Cc1cnc(C(=O)N2CCCC(c3ncc(Cc4ccccc4)o3)C2)cn1 (stereo not given),x,-6,0,x
Cc1ccc(CN2Cc3cc4ccccc4nc3OC2=O)o1,7,12,42*,13
O=C(C1CCC1)N1CCC(c2nc3c(nnn3Cc3c(F)cccc3Cl)c(=O)[nH]2)CC1,-8,0,-5,6
Cc1nc(-c2cccc(S(=O)(=O)Nc3ccc(-c4ccno4)cc3)c2)no1,2,0,2,8
CC(C(=O)NCCc1ccc(S(N)(=O)=O)cc1)n1sc2ccccc2c1=O (stereo not given),16,1,0,39*
COc1ccccc1-n1nnc(C(=O)Nc2cccc(C)c2C)c1C,22,7,6,11
Cc1nc(N2CCN(C)CC2)ncc1-c1cc(=O)[nH]c(N2CCC(Cc3ccccc3)CC2)n1,-4,1,-3,-13
O=C(Cc1ccc(-n2c(=O)c3sccc3n(Cc3ccc(F)cc3)c2=O)cc1)NCCc1ccccc1,x,23,67*,x
NCCCC(N)CC(=O)NCCCC(N)CC(=O)NCCCC(N)CC(=O)NCCCC(N)CC(=O)NCCCC(N)CC(=O)NCCCC(N)CC(=O)NC1C(NC2=N[C@@H]3C(=O)NC[C@@H](O)[C@H]3N2)OC(CO)C(OC(N)=O)C1O (stereo not given in full),23,-5,1,32*
Cc1ccc(-c2nc3nc(C)cc(N4CCCCC4C)n3n2)cc1 (stereo not given),-22,1,-14,-129
Cc1ccc(-n2nc(C(=O)NC3CCCCC3)c3ncn(C)c(=O)c32)cc1,-9,3,12,-12
NS(=O)(=O)c1ccc(C(=O)Nc2cccc(-c3ccc4nncn4n3)c2)cc1,3,34*,9,0
